Assay results as given in PubChem BioAssay.

test system: glycogen synthase kinase-3 (GSK3A per assay name; protocol says GSK3B); assay: compounds binding glycogen synthase kinase-3 – biochemical, small-molecule microarray, 635 nm fluorescence, GSK3A, primary screen (AID 1103); details: fluorescence 635 nm, higher = more signal; note: the record names both GSK3A and GSK3B

Compound	composite z-score
CO[C@H]1COC(=O)CC=C[C@@H](C)COC(=O)[C@H]2CCCN2C(=O)CC=C[C@H]1C	1.01
CC(C)=CCCC(C)=CCON=C1[C@H]2CCn3c(=O)n(-c4ccccc4)c(=O)n3[C@H]2[C@H](O)[C@@H]2O[C@H]12	1.26
COc1ccc(O[C@H]2C=C[C@@H](c3ccccc3)O[C@@H]2COC(=O)NCc2cccc3ccccc23)cc1	-0.131
C#CCCCON=C1[C@H]2CCn3c(=O)n(Cc4cc5c(cc4Cl)OCO5)c(=O)n3[C@H]2[C@H](O)[C@@H]2O[C@H]12	0.557
COC(=O)[C@@H]1CC[C@H](C)[C@@H](c2ccc(C)cc2)N1C(=O)c1ccc(C=NOC[C@@H](O)[C@H]2O[C@@H]3OC(C)(C)O[C@@H]3[C@H]2O)cc1	0.479
CCOC(=O)[C@H](CC(C)C)NC(=O)CCC1CC(OC(=O)NCc2ccc3c(c2)OCO3)CC2(CCCC(COC(=O)NCCc3ccc(Cl)cc3)O2)O1 (stereo partly specified)	0.293
CCOC(=O)[C@H](Cc1ccccc1)NC(=O)CCC1CC(OC(=O)NCCc2ccc(F)cc2)CC2(CCCC(COC(=O)NCCOc3ccccc3)O2)O1 (stereo partly specified)	1.28
CC(C)=NOC(C)CN1CCCc2nc(C)c(C)cc21 (stereo unspecified)	1.1
CCOC(=O)[C@H](Cc1ccccc1)NC(=O)CCC1CC(OC(=O)NCc2ccc3c(c2)OCO3)CC2(CCCC(COC(=O)NCCOC)O2)O1 (stereo partly specified)	1.2
CC(CCC(=O)OC[C@H]1O[C@H](C#Cc2ccccc2)C=C[C@@H]1Oc1ccc(C)cc1)=NO[C@H](C)c1cn([C@@H]2COC[C@H]2O)nn1	-0.267
CCN1C(C)=C(C(=O)OC)[C@@H](c2ccccc2)N2C(=O)[C@](O)(C(=O)OC)CC(C(C)=O)=C12	0.489
